We go through 16 compounds from PubChem BioAssay (NCATS).

Where “and” joins values, the source holds several entries; their conditions need not be identical. Equal entries are not always repeated. Results filed as inconclusive are left out. The source holds several records for some structures; these can differ, active in one and inactive in another. Values without a mark were called inactive. Calls of active or inactive are those of the source. Calls come from the whole dose curve; as a rule, active = well fitted inhibition curve with a large enough effect; inconclusive = small, poorly fitted or top-dose-only effect; inactive = flat fitted curve, though single readings scatter.

The subject of one assay is TAB113. Description: qHTS profiling for inhibitors of Plasmodium falciparum proliferation (AID 504749). Note: potency is the fitted concentration of half-maximal effect. The note with it: P. falciparum in erythrocytes, SYBR Green DNA, 72 h; series mostly up to 28.7 µM. Summed up: (§1)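 Each compound contacts P. falciparum-infected red blood cells for 72 h at 37 C; lysis buffer (Tris, EDTA, saponin, Triton X, SYBR Green I) is added and fluorescence measured next morning; values normalized to controls.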
(Quantitative high-throughput screening tests each substance at several concentrations.)

The test system of another assay is TAB165. Described as above. The following applies: P. falciparum in erythrocytes, SYBR Green DNA, 72 h; series mostly up to 28.7 µM. Summed up: as §1
For the next assay, the system named is W2. Described as above. The note with it: P. falciparum in erythrocytes, SYBR Green DNA, 72 h; series mostly up to 28.7 µM. Summed up: as §1
Another assay has as its system CRL-7250. Put plainly: Cytotoxic Profiling of Annotated Libraries Using Quantitative High-Throughput Screening (AID 1296008). For max response: % is set by controls: 0 for no effect and ±100 for the full control effect. Note: potency is the fitted concentration of half-maximal effect. The note with it: Five cell lines viability, CellTiter-Glo ATP luminescence, 48-72 h; max response: active compounds read low. Summed up: (§2)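 Cells exposed to compounds for 48 or 72 hr at 37 degrees Celsius. Viability read as ATP-coupled luminescence with CellTiter-Glo after 10 min at room temperature.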
(Cellular ATP, detected with luciferase, serves as a proxy for viable cell number.)

The test system of a further assay is HEK293. The description is as above. The note with it: Five cell lines viability, CellTiter-Glo ATP luminescence, 48-72 h; max response: active compounds read low. Put shortly:
as §2

Assay [1] has as its system HaCat. Described as above. The following applies: Five cell lines viability, CellTiter-Glo ATP luminescence, 48-72 h; max response: active compounds read low. Put shortly: as §2
The subject of the next assay is KB-3-1. The description is as above. The note with it: Five cell lines viability, CellTiter-Glo ATP luminescence, 48-72 h; max response: active compounds read low. Put shortly:
as §2

The test system of a further assay is NIH3T3. The assay is described as above. The note with it: Five cell lines viability, CellTiter-Glo ATP luminescence, 48-72 h; max response: active compounds read low. Put shortly: as §2
Assay [2] concerns HACAT. Put plainly: qHTS assay to identify novel small-molecules to repurpose for Merkel cell carcinoma treatment (AID 1296009). The following applies: MCC and control cell lines, CellTiter-Glo viability, 72 h; at 44.8 µM (top of the series) unless noted. Put shortly:
(§3)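 Dose-response viability screen; 72 hr exposure at 37 degree celsius; CellTiter-Glo added, 10 min room temperature, luminescence read; RLUs scaled between no-cell and DMSO wells.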

A further assay relates to HEK293T. Described as above. The following applies: MCC and control cell lines, CellTiter-Glo viability, 72 h; at 44.8 µM (top of the series) unless noted. Summed up:
as §3
Note: nearly all actives have a fitted effect of over 60% in size.

`CCOC(=O)[C@H](CCc1ccccc1)N[C@@H](C)C(=O)N1C(=O)N(C)C[C@H]1C(=O)O`: the Potency entry with TAB113, with TAB165 and in the assay on W2 was “inactive” in each case. For the same compound, the max response is 1.6% with CRL-7250; -1.24% in the assay with HEK293; 0.859% in the assay with HaCat [1]; 5.5% and 4.49% in the assay on KB-3-1; 4.99% in the assay with NIH3T3. In addition, the result in the assay on CRL-7250, in the assay with HEK293, in the assay with HaCat [1], in the assay with NIH3T3, in the assay with HACAT [2] and with HEK293T was inactive.
Take `CC/C=C(\C(=O)N[C@@H]1C(=O)N2C(C(=O)OCOC(=O)C(C)(C)C)=C(COC(N)=O)CS[C@H]12)c1csc(N)n1`: the max response in the assay with CRL-7250 is -3.67%; in the assay with HEK293, 1.21%; with HaCat [1], -0.519% and -7.83%; in the assay with KB-3-1 it was -16.1% and -3.61%; with NIH3T3, -1.08%.
For `CCN(CC)CCNC(=O)c1cc(Cl)c(N)cc1OC`, the Potency result with TAB113, in the assay with TAB165 and in the assay on W2 was “inactive” in each case. The max response was 0.565% in the assay with CRL-7250, -1.38% in the assay on HEK293, 1.24% in the assay with HaCat [1] and -2.52% with NIH3T3. Besides, the call with HEK293, in the assay on HaCat [1], in the assay on NIH3T3, in the assay with HACAT [2] and in the assay on HEK293T was inactive.
Turning to `COc1ccc(Cl)cc1C(=O)NCCc1ccc(S(=O)(=O)NC(=O)NC2CCCCC2)cc1`, the Potency entry in the assay on TAB113 and in the assay on TAB165 was “inactive” in each case. Besides, the max response in the assay on CRL-7250 was -1.35% and -10.9%; with HEK293, -12.8%; with HaCat [1] it was 2.84% and -12.6%; in the assay with KB-3-1 it was -9.53%; in the assay on NIH3T3, -5.68% and -4.29%. In addition, the call with HEK293, with KB-3-1 and with HEK293T was inactive.
For the compound `c1ccc(CN(CC2=NCCN2)c2ccccc2)cc1`, in the assay with W2, the Potency was 7.57 µM (active). For the same compound, the max response in the assay with CRL-7250 was 3.95% and 1.52%; with HEK293 it was 0.31% and -21.2%; with HaCat [1], 4.83%; in the assay with KB-3-1, -11.4% and 8.49%; with NIH3T3, 2.96%. For the same compound, the compound was called inactive in the assay on HaCat [1], in the assay with NIH3T3 and in the assay on HACAT [2].
Turning to `Cc1cc(C(C#N)c2ccc(Cl)cc2)c(Cl)cc1NC(=O)c1cc(I)cc(I)c1O` (stereo not drawn), the Potency entry with TAB113 and with TAB165 was “inactive” throughout. Besides, the max response was -2.5% in the assay with CRL-7250, -12.9% with HEK293, -17.7% in the assay on HaCat [1] and -5.52% with NIH3T3. Besides, the outcome in the assay on CRL-7250, in the assay on HaCat [1], in the assay with KB-3-1, in the assay on NIH3T3 and in the assay on HACAT [2] was inactive. The Potency in the assay on HEK293 was 23.7 µM (active).
Turning to `OCC(O)CN1CCN(c2ccccc2)CC1` (stereo not drawn), the Potency entry in the assay with TAB113, in the assay on TAB165 and with W2 was “inactive” throughout. Also, the max response is 0.497% and 1.49% in the assay with CRL-7250; -1.21% in the assay on HEK293; -30% with HaCat [1]; -6.94% and 8% in the assay on KB-3-1; -1.52% in the assay on NIH3T3. The compound was called inactive in the assay on HEK293, in the assay on NIH3T3 and with HEK293T.
`CNC(=O)Oc1ccc2c(c1)[C@]1(C)CCN(C)[C@@H]1N2C`: the Potency in the assay on TAB165 is 1.58 µM (active); with W2 it was 1.51 µM (active). Besides, the outcome with CRL-7250, with HEK293, in the assay with HaCat [1], in the assay with KB-3-1, in the assay on NIH3T3 and in the assay on HACAT [2] was inactive. In addition, the outcome with HEK293T was inactive. For the same compound, the max response with HaCat [1] was -0.257%; in the assay with KB-3-1 it was -5.47%; in the assay on NIH3T3, -4.44%.
As to `Cc1cccc(Nc2cc(Cl)nc(SCC(=O)O)n2)c1C`, the Potency result with TAB113, with TAB165 and in the assay on W2 was “inactive” in each case. The max response with CRL-7250 was 0.443% and 0.95%; with HEK293, 1.85% and -1.17%; with HaCat [1], 1.74%; with KB-3-1, 6.42% and 8.75%; in the assay with NIH3T3 it was -16.8% and 0.675%. The compound was called inactive with HaCat [1] and in the assay on HACAT [2].
`C[C@]12CC[C@@H]3c4ccc(O)cc4CC[C@H]3[C@@H]1CC[C@@H]2OC(=O)CCC1CCCC1`: the max response is -19.6% with CRL-7250; -8.4% in the assay with HEK293; -5.64% and 15.4% in the assay with KB-3-1; 2.8% with NIH3T3. Further, the compound was classed as inactive in the assay on CRL-7250, in the assay on HaCat [1] and with HACAT [2].
As for `CN(C)CCCN1c2ccccc2CCc2ccccc21`, the max response in the assay on CRL-7250 was 0.991%; in the assay with HaCat [1] it was -28.4%; with KB-3-1, -10.8%; with NIH3T3 it was -1.95%. The Potency in the assay on HEK293 is 13.3 µM (active).
On to `CCOc1nc2cccc(C(=O)O)c2n1Cc1ccc(-c2ccccc2-c2nn[nH]n2)cc1`, for which the max response in the assay on CRL-7250 was -0.772%; in the assay on HEK293, -7.13% and 4.6%; in the assay with HaCat [1], -22.9% and -2.42%; in the assay with KB-3-1 it was -0.374% and 6.58%; with NIH3T3 it was 4.21%. Moreover, the compound was called inactive in the assay with CRL-7250 and in the assay on NIH3T3.
Regarding `CC(C)C(=O)c1c(C(C)C)nn2ccccc12`, the max response was -8.07% in the assay with CRL-7250; -1.74% in the assay on HEK293; 2.88% in the assay with HaCat [1]; -2.88% in the assay with KB-3-1; -15.3% in the assay with NIH3T3.
For `COc1ccc2[nH]c(S(=O)Cc3ncc(C)c(OC)c3C)nc2n1` (stereo not drawn), the figures for the Potency in the assay with TAB113, in the assay on TAB165 and with W2 were 8.91 µM (active), 7.94 µM (active) and 9.53 µM (active), respectively. For the same compound, the compound was classed as inactive in the assay with CRL-7250, in the assay with HEK293, in the assay with HaCat [1], in the assay with KB-3-1, with NIH3T3 and with HACAT [2]. Moreover, in the assay on HEK293T, the compound was called inactive. Moreover, the max response is -5.32% in the assay on HaCat [1], 2.51% with KB-3-1 and 3.86% in the assay on NIH3T3.
On to `CC(C)(C)C(=O)C(Oc1ccc(Cl)cc1)n1ccnc1` (stereo not drawn), for which the Potency with TAB113 is 10 µM (active); in the assay with TAB165 it was 7.08 µM (active); in the assay on W2, 6.01 µM (active). In addition, the max response was -7.22% in the assay on CRL-7250; -9.75% with HaCat [1]; -11% and -12.3% in the assay with KB-3-1; -7.83% with NIH3T3. Moreover, the result with CRL-7250, with HEK293, with HaCat [1], with NIH3T3, with HACAT [2] and in the assay on HEK293T was inactive.
`CS(=O)(=O)c1ccc([C@@H](O)[C@@H](CF)NC(=O)C(Cl)Cl)cc1`: the max response is -8.92% in the assay on CRL-7250; 3.4% in the assay on HaCat [1]; -19.8% in the assay with KB-3-1; -3.77% and 0.419% in the assay on NIH3T3. Also, the call with CRL-7250, with HaCat [1] and with HACAT [2] was inactive. Also, the Potency in the assay on HEK293 was 2.99 µM (active).
